L3MBTL1 inh: qHTS Assay for the Inhibitors of L3MBTL1. Lethal(3)malignant brain tumor-like protein 1 (Homo sapiens), Q9Y468. AlphaScreen L3MBTL1–H3K9me1 peptide binding. Potency, µM (highest dose often 57.1 µM), inactives show at the highest dose activity, negative = inhibition, most hits filed as inhibitors. 230,000 compounds, 0.66% hits; active = well fitted inhibition curve with a large enough effect; inconclusive = small, poorly fitted or top-dose-only effect; inactive = no such curve, though single readings can be large or run the other way; also: potency is read from the fitted curve at half-maximal effect; nearly all actives have a fitted effect of over 60% in size
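L3MBTL1 (50 nM) pre-complexed 30 min with biotinylated H3(1-15)K9me1 peptide (75 nM), then compounds added for 30 min at room temperature; AlphaScreen streptavidin donor/nickel chelate acceptor beads (10 ug/mL final) read after 30 min dark incubation.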
CtBP-E1A blk: qHTS Assay for Inhibitors of the CtBP/E1A Interaction; CtBP / adenovirus E1A interaction (AlphaScreen); AlphaScreen GST-E1A/His-CtBP binding, 1536-well; hits give low values; activity change, % (test concentration not listed); 340,000 compounds, 0.49% hits; AID 651724, 2012
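Protein mix (5X: 125 nM each GST-E1A, His-CtBP) was incubated with pinned compound 2 h at 37 deg C in dark, in 50 mM Tris pH 8.0 buffer with 300 mM NaCl. Glutathione donor and nickel acceptor beads followed; AlphaScreen signal read after 1 h.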
KDM4E inh: qHTS Assay for Inhibitors of Human Jumonji Domain Containing 2E (JMJD2E). JMJD2E catalytic domain, FDH-coupled NADH fluorescence (FDH is formaldehyde dehydrogenase). Potency, µM (top dose mostly 57.1 µM), for the others: top-dose activity change, negative = inhibition, most hits filed as inhibitors. 230,000 compounds, 1.6% hits; active = well fitted inhibition curve with a large enough effect, not every such curve was filed as active; inconclusive = small, poorly fitted or top-dose-only effect, or another doubt; inactive = no such curve, though single readings can be large or run the other way;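 also: potency is read from the fitted curve at half-maximal effect; 0% = wells with enzyme and -100% = buffer wells without enzyme; nearly all actives have a fitted effect of over 50% in size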
Six1-Eya2 inh: qHTS Assay for Inhibitors of the Six1/Eya2 Interaction | Homeobox protein SIX1 (Homo sapiens) + Protein phosphatase EYA2 (Homo sapiens), … | AlphaScreen GST-Six1/His-Eya2 binding, biochemical; hits give low values | activity change, % (test concentration not listed) | 360,000 compounds, 0.56% hits
Target sequence (O00167 whole entry, looked up): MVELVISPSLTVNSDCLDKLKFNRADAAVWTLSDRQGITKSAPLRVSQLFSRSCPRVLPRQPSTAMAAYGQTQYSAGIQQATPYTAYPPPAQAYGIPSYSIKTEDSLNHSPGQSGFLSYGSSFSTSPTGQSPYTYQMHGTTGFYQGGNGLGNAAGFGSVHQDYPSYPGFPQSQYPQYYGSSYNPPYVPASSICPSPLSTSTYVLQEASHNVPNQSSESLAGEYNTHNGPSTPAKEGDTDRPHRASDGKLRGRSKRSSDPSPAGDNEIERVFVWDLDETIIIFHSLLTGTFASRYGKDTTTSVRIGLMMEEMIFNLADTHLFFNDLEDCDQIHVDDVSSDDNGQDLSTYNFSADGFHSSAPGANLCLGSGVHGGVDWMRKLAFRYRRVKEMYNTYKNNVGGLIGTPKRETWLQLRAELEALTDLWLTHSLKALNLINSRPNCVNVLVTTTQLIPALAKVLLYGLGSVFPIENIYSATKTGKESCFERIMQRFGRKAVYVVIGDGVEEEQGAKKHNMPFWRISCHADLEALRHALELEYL
Target sequence (Q15475 whole entry, looked up): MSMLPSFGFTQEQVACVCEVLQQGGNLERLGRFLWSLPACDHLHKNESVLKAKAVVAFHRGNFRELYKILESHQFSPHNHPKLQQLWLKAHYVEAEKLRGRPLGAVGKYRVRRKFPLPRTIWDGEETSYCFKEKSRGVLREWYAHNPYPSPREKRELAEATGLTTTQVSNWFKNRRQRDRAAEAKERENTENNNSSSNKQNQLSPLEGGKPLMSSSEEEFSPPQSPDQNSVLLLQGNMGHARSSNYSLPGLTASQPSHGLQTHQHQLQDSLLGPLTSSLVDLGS
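AlphaScreen with GST-Six1 and His-Eya2 (5X mix: 250 nM and 500 nM), glutathione donor and nickel acceptor beads; buffer 50 mM Tris pH 8.0, 300 mM NaCl, 1 mM TCEP; 1 h at 37 C in the dark.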
* hit, by the source's call; ? = inconclusive; nt = no result given; ! = not confirmed by another sample; [ ] = remark or other dose. Shown is part of a subset that was picked to be rich in hits. Rule as the data show it, unless noted: active = activity change below about -65%; inconclusive = mostly about -30% to -63%; inactive = weaker than that. Unless noted, % is scaled to controls: 0 for no effect and ±100 for the full control effect.

SMILES	L3MBTL1 inh	CtBP-E1A blk	KDM4E inh	Six1-Eya2 inh
O=C(O)c1cccc2cc(-c3ccccc3)oc(=O)c12	nt	4	nt	9
N=C1S/C(=C\c2ccc(-c3ccccc3C(=O)O)o2)C(=O)N1c1ccc2c(c1)OCO2	nt	-9	5.6µM*	-29
O=C(O)c1ccc2c(c1)C(=O)/C(=C\c1ccco1)C2=O	3.2µM*	-8	-29%	?
O=C(C(=O)c1ccc(O)c(O)c1)c1ccc(O)c(O)c1	nt	9	nt	4
NC(=S)N/N=C/c1ccc(-c2ccccc2)o1	-6%	-2	?	-8
O=C1ON=C(c2ccccc2)/C1=C/c1ccco1	28µM*	23	-28%	-14
COc1ccc(Sc2ccccc2CN(C)C)cc1OC	-6%	-9	3%	-10
O=C1CCCC(O)=C1N=Nc1cccc(C(=O)O)c1	8.9µM*	0	?	-15
CCOc1cccc(/C=N/NC(=O)c2ccc3c(c2)OCCO3)c1O	nt	-87*	nt	?
O=C(CC1Sc2ncnn2C1=O)Nc1ccc(Br)cc1 (stereo not drawn)	3%	0	2.2µM*	3
CCCCC/C=C\C\C=C/C=C/C=C/[C@@H](SCC(NC(=O)CCC(N)C(=O)O)C(=O)NCC(=O)O)[C@@H](O)CCCC(=O)O (stereo partly drawn)	nt	nt	-4%	nt
CC(=O)O[C@@H](C)C#C[Si](C)(C)c1ccccc1	nt	nt	1%	nt
O=C(N/N=C/c1cccc(F)c1)c1cc(-c2ccco2)nc2ccccc12	5.6µM*	-1	?	-29
O=C(NCCCn1ccnc1)C(=O)NCC1OCCN1S(=O)(=O)c1ccc2c(c1)OCCO2 (stereo not drawn)	nt	-12	4%	-24
S=C(NCc1ccccn1)NN=Cc1ccccn1	nt	-4	nt	-91*
O=c1oc(-c2ccccc2)nc2sc3c(c12)CCC3	13µM*	nt	-11%	-4
C#CCn1cc2c(c1-c1ccccc1)c(=O)n(C)c(=O)n2C	nt	-2	nt	2
O=[N+]([O-])c1cccc(N/N=C/c2cccc(O)c2O)c1	?	-3	14µM*	-10
C[C@H]1C2=C3C(C[C@H]4C(=O)N(c5ccccc5)C(=O)[C@H]4[C@H]3[C@@]3(Cc4ccccc4)C(=NCCc4c[nH]c5ccccc45)OC(=O)N3C2=O)[C@H]2C(=O)N(c3ccccc3)C(=O)[C@H]21 (stereo partly drawn)	nt	nt	-20%	nt
C=CCc1cccc(/C=N/NC(=O)c2ccccc2OC)c1O	nt	-2	32µM*	-1
Cc1ccc(OC(=O)c2ccccc2)cc1C	nt	37	nt	27
Cc1ccc(C(=O)c2cn(Cc3ccc(Cl)cc3)c3nc(C)ccc3c2=O)cc1	-14%	nt	nt	nt
CC(=O)Oc1ccc(C(=O)OCC(=O)c2c(N)n(C)c(=O)n(C)c2=O)cc1OC(C)=O	-3%	-18	-18%	-83*
COc1cc(/C=C2\SC(=Nc3ccc(O)cc3)NC2=O)cc(OC)c1O	nt	-65*	2%	?
c1ccc(-c2nc(NCc3ccco3)c3ccccc3n2)nc1	?	-81*	2%	-81*
SMILES	L3MBTL1 inh	CtBP-E1A blk	KDM4E inh	Six1-Eya2 inh
O=C(CSc1nc2ccccc2s1)N/N=C/c1cc([N+](=O)[O-])ccc1O	?	-68*	?	?
COc1cc(C2CC(=O)N3CN(c4ccccc4C)CSC3=C2C#N)cc(OC)c1OC (stereo not drawn)	-11%	nt	11µM*	nt
CC(=O)Nc1ccc(S(=O)(=O)NC2=C(N3CCN(c4ccc(F)cc4)CC3)C(=O)c3ccccc3C2=O)cc1	nt	-78*	?	-79*
COc1cc(/C=N/NC(=O)c2sc(N)c(C#N)c2C)ccc1O	-2%	-83*	-12%	-71*
O=C(/C(=N\Nc1ccc([N+](=O)[O-])cc1)Sc1nnnn1-c1ccccc1)c1ccccc1	-19%	?	5%	?
COc1ccc(N=Nc2cc(-c3ccccc3)ccc2O)cc1	?	-69*	nt	?
COc1cccc(/C=N/NC(=O)CNC(=O)c2ccncc2)c1O	nt	nt	nt	5
CC(=O)c1ccc(S(=O)(=O)Nc2ccccc2C(=O)NC2CC2)cc1	8%	6	nt	1
COC(=O)c1c(-c2ccc(C(C)(C)C)cc2)csc1NC(=O)C1C2CCC(O2)C1C(=O)O (stereo not drawn)	6%	-17	16µM*	-5
CCOC(=O)c1ccc(NC(=S)N(CCCN2CCCC2)Cc2ccco2)cc1	35µM*	3	7%	-14
CCCCNc1cc(C(=O)O)cc(S(N)(=O)=O)c1Oc1ccccc1	-3%	1	25µM*	2
COC(=O)CCCC1=CC2=C(c3ccccc3)C(=O)C(C)(OC(=O)C3CCCC3)C(=O)C2=CN1CC(C)C (stereo not drawn)	nt	-14	18µM*!	-14
CC(C)N1C(=O)S/C(=C\c2ccc(-c3ccc(Cl)c(C(=O)O)c3)o2)C1=O	?	nt	nt	-20
CC(C)COc1ccc(-c2nn(-c3ccccc3)cc2/C=C2/SC(=S)N(CC(=O)O)C2=O)cc1	-20%	nt	nt	-7
CCOc1cccc(/C=N/NC(=S)Nc2cc(S(=O)(=O)N3CCOCC3)ccc2N2CCOCC2)c1O	?	-97*	32µM*	-87*
COc1cc(C2c3cc4c(cc3C(OC3OC5COC(C)O[C@@H]5C(O)C3O)C3COC(=O)C23)OCO4)cc(OC)c1O (stereo partly drawn)	nt	nt	4%	nt
Cc1ccc(S(=O)(=O)N(C)c2ccc(C(=O)NCc3ccccc3F)cc2)cc1	11%	2	nt	-1
CCOc1ccccc1NC(=O)CSc1ccc2nnc(-c3cccnc3)n2n1	-1%	-85*	-16%	-79*
CC1=NN(c2ccc(C(F)(F)F)cn2)C(=O)C1	?	?	?	-68*
C[C@](N)(Cc1ccc(O)c(O)c1)C(=O)O	?	2	16µM*!	-28
COC(=O)c1cc(-c2cccc(OC)c2)c2c(=O)[nH]c(=O)n(C)c2n1	nt	-6	nt	-23
CC(C)(C)Nc1oc(-c2ccccc2)nc1-c1ccccc1	nt	nt	-4%	nt
NC(=O)c1c(NC(=O)c2ccccc2)sc2c1CCc1ccccc1-2	nt	5	?	5
C=CCn1c(C)cc(C2=NNC(=Nc3ccc(C)cc3)SC2)c1C	-24%	-23	-6%	5
O=C(O)c1cccc(-c2ccc(/C=N/NC(=O)C3COc4ccccc4O3)o2)c1 (stereo not drawn)	?	-18	?	-14
SMILES	L3MBTL1 inh	CtBP-E1A blk	KDM4E inh	Six1-Eya2 inh
Cc1ccc(S(=O)(=O)Nc2cccc3ncccc23)s1	?	-81*	6%	-86*
C/C=C\C[C@@H](C)[C@@H](O)[C@H]1C(=O)N[C@@H](CC)C(=O)N(C)CC(=O)N(C)[C@@H](CC(C)C)C(=O)N[C@@H](C(C)C)C(=O)N(C)[C@@H](CC(C)C)C(=O)N[C@@H](C)C(=O)N[C@H](C)C(=O)N(C)[C@@H](CC(C)C)C(=O)N(C)[C@@H](CC(C)C)C(=O)N(C)[C@@H](C(C)C)C(=O)N1C	nt	nt	-3%	nt
Cc1c(C(=O)O)c(O)cc2c1C(=O)c1c(O)c([C@@H]3O[C@H](CO)[C@@H](O)[C@H](O)[C@H]3O)c(O)c(O)c1C2=O	10µM*	-2	nt	?
COC(=O)[C@@]1(Cc2ccc(F)cc2)[C@H]2c3cc(C(=O)N4CCCC4)n(CCc4c[nH]c5cc(F)ccc45)c3C[C@H]2CN1C(=O)c1ccccc1	nt	nt	-25%	nt
O=C(O)c1cccc(Cl)n1	-13%	8	1%	4
Oc1ccc(NCc2ccccc2OCc2ccccc2F)cc1	?	?	5µM*	-4
O=C1C=CC(=O)c2c(O)c(Cl)c(Cl)c(O)c21	nt	nt	5%	nt
